# Laboratory results: PubChem BioAssay AID1851 (National Center for Advancing Translational Sciences (NCATS), 2009)
# Where “and” joins values, the source holds several entries; their conditions need not be identical. Identical values can stand only once. Among all 16,000 compounds or so, about 2,600 (16%) were called active. Not shown: some 20% with an inconclusive outcome. Not all results are given here. Values without a mark were called inactive. Calls come from the whole dose curve; as a rule, active = well fitted curve in the direction sought with a large enough effect; inconclusive = small, poorly fitted or top-dose-only effect, or effect the other way; inactive = no such curve, though single readings can be large or run the other way.
# Target: Cytochrome P450 2D6 (Homo sapiens) (UniProt P10635)
# Sequence (P10635 whole entry, looked up): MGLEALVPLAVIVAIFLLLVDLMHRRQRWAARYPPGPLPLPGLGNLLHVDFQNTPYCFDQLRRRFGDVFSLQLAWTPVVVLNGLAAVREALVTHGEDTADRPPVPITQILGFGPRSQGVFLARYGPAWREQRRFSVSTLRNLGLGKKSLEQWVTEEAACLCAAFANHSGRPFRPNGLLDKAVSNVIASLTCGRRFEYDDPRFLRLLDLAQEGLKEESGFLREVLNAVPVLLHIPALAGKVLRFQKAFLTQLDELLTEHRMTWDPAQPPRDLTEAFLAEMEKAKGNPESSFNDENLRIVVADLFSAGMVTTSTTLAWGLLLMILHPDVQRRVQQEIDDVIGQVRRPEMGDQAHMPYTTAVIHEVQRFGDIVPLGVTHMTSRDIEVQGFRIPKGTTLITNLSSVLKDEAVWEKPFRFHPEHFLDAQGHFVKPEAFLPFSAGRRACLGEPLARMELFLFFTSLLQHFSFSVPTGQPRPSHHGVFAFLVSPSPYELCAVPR
# Test: Cytochrome panel assay with activity outcomes
# Details: recombinant CYP, pro-luciferin dealkylation, luminescence, p450-cyp2d6; series mostly up to 57.1 µM; activity, negative = inhibition: at the top concentration
# % is set by controls: 0 for no effect and ±100 for the full control effect.
SMILES,"activity, negative = inhibition",AC50
COc1ncc2nc(-c3cccs3)c(=O)n(C)c2n1,-1.28%,
COc1cccc(-c2cc(NCc3cccs3)ncn2)c1,,12.6 µM (active)
O=C(Nc1ccccc1)N1CCCC2(CCN(C(=O)c3cnccn3)CC2)C1,-1.93%,
N#C/C(=C/c1cccc(C(F)(F)F)c1)c1nc(CCN2C(=O)c3ccccc3C2=O)cs1,-10.9%,
c1csc(CNc2ncncc2-c2ccoc2)c1,,15.8 µM (active)
CN(CCC(=O)O)S(=O)(=O)c1ccccc1,4.74% [at 11.4 µM],
Clc1ccc(Cn2c(CN3CCCC3)nc3ccccc32)cc1,,1.26 µM (active) and 794 nM (active)
C[C@@](N)(C(=O)O)c1ccc(P(=O)(O)O)cc1,8.72%,
CC(C)CCN1CC(C(=O)N2CCN(c3ccc(F)cc3)CC2)CC1=O (configuration not stated),-1.61%,
CC(C)(C)NC(=O)NC(=O)CSc1nnc2ccccn12,-0.138%,
COCCNC(=O)C1CCN(S(=O)(=O)N2CCC3(CC2)OCCO3)CC1,24.2%,
CN1CCc2c(c3ccccc3n2Cc2ccccc2)C1,,3.16 µM (active)
Cc1ccc(S(=O)(=O)N[C@H]2COC(=O)C/C=C\[C@@H](C)[C@H](NS(=O)(=O)c3ccc(C)cc3)COC(=O)C/C=C\[C@H]2C)cc1,4.7% [at 11.4 µM],
COC(=O)C/C=C\[C@@H](C)[C@@H](CO)NS(=O)(=O)c1ccc(C)cc1,-2.05% [at 11.4 µM],
CC(=O)c1cccc(NC(=O)CCC2CCCC2)c1,-17.5%,
COc1ccccc1CNCC(O)(c1ccc(Cl)cc1)c1ccc(Cl)cc1,,0.316 µM (active)
CN1CCN(CCCNC(=O)c2ccc(CSCc3cccc(Cl)c3)o2)CC1,,10 µM (active)
COC(=O)CCC(=O)Nc1cccc2ccccc12,3.01%,
O=C(O)c1cc(N=Cc2ccccc2O)cc(C(=O)O)c1,7.13% [at 11.4 µM],
O=C(c1cnccn1)N1CCC2(CC1)CN(Cc1nccs1)C2,8.12%,
O=C(COc1ccc(Cl)cc1)N1CCN(Cc2ccc3c(c2)OCO3)CC1,,0.2 µM (active)
COc1ncc2nc(C)c(=O)n(CCc3ccccc3)c2n1,-4.71%,
COc1cc(C2C(C#N)=C(N)OC3=C2C(=O)CCC3)c([N+](=O)[O-])cc1OC (configuration not stated),-13.7%,
CCOC(=O)N1CCN(C(=O)CSCc2ccc(Cl)cc2)CC1,-16%,
NS(=O)(=O)c1ccc(NCc2ccccc2OCc2ccccc2F)cc1,,15.8 µM (active)

SMILES,"activity, negative = inhibition",AC50
COc1ccc([C@H]2Sc3ccccc3N(CCN(C)C)C(=O)[C@H]2OC(C)=O)cc1,,inactive
O=c1c(-c2cc(F)cc(F)c2)nc2cnc(N3CCOCC3)nc2n1C1CC1,-4.8%,
CC(=O)N(O)CCCCCNC(=O)CCC(=O)N(O)CCCCCNC(=O)CCC(=O)N(O)CCCCCN,2.63% [at 25.6 µM],
CCN(CC)c1ccc(NC(=O)c2cnn(CC)c2)cc1,-6.55%,
CCOc1ccc(C(=O)CCC(=O)O)cc1,23.3%,
Cn1c(SC2=CS(=O)(=O)c3ccccc32)nc2ccccc21,1.48%,
Cc1nc2ccccc2nc(C)c1=NO,-17.1%,
CON(C)C(=O)c1nnc2c3ccccc3n(S(=O)(=O)c3ccc(C)cc3)c2n1,-3.04% [at 11.4 µM] and -5.32% [at 11.4 µM],
COc1ccc2[nH]cc(CCNc3nc(-c4ccccc4OC)nc4ccccc34)c2c1,,12.6 µM (active)
COc1cc(CNCCc2ccccc2)ccc1OCC(=O)NC(C)(C)C,,3.16 µM (active)
COc1ccccc1-c1nccc(-n2ccnc2)n1,,15.8 µM (active)
CSc1ccc(CNc2ccc(Cl)cc2)cc1,-40.9%,
CCc1cccc2c(C=C(C#N)C#N)cn(CC(=O)N3CCCC3)c12,10.2%,
O=C1CSC(c2ccccc2F)N1c1cc(Cl)ccc1O (configuration not stated),,31.6 µM (active)
CCc1ccc(C2=Nn3c(nnc3-c3cccs3)SC2)cc1,,2.82 µM (active)
COc1ccc2[nH]cc(C=O)c2c1,-3.89%,
O=c1c2ccccc2nc2n1CCC2,22.4%,
O=C(COc1ccccc1C(=O)N/N=C\c1ccc(O)c(O)c1)N/N=C/c1ccc(O)c(O)c1,-6.7%,
CC(=O)NCCNc1nc(-c2ccccc2C(F)(F)F)nc2ccccc12,,3.98 µM (active)
CC[C@]1(O)C[C@@H]2CN(CCc3c([nH]c4ccccc34)[C@](C(=O)OC)(c3cc4c(cc3OC)N(C=O)[C@H]3[C@@](O)(C(=O)OC)[C@H](C(=O)OC)[C@@]5(CC)C=CCN6CC[C@]43[C@H]65)C2)C1,10.5%,
CCOc1ccccc1NC(=O)CCC(=O)O,3.08%,
Cc1ccc(Nc2nc(-c3c(C)nc4ncccn34)cs2)cc1,,12.6 µM (active)
Cc1ccc2nc(NC(=O)CSc3nc4c(c(=O)n3C)SC(C)C4)sc2c1 (configuration not stated),-9.43%,
Cc1ccc(S(=O)(=O)NC(=O)c2cccn2C)cc1,3.13%,
COc1ccccc1CNc1nc(-c2ccc3c(c2)OCO3)nc2ccccc12,,10 µM (active)

SMILES,"activity, negative = inhibition",AC50
O=C(c1ccncc1)N1CCC[C@@]2(CCN(c3ccccn3)C2)C1,-13.2%,
Cc1oc2c(C)c(O)ccc2c(=O)c1-c1ccc2ccccc2n1,-5.6%,
COc1ccc(/C=N/NC(=O)c2sccc2OCc2ccc(F)cc2)cc1OC,0.295%,
CC(=O)Nc1ccc(Nc2ncc([N+](=O)[O-])c(Nc3ccc(NC(C)=O)cc3)n2)cc1,-4.74%,
CCn1c(SCC(=O)OC)nc2sc3c(c2c1=O)CCC3,-18.7%,
COCCNC(=O)CCn1nc(-c2ccc(Cl)cc2)ccc1=O,-2.97%,
CO/N=C/c1ccc(N2CCN(C(=O)c3ccc(Cl)cc3Cl)CC2)c([N+](=O)[O-])c1,-12.7%,
O=C(c1sc2ccccc2c1Cl)N1CCN(c2ccc(F)cc2)CC1,-28%,
Cc1c(NC(=O)CN2C(=O)C3C4C=CC(C4)C3C2=O)c(=O)n(-c2ccccc2)n1C (configuration not stated),-7.26%,
Cc1ccccc1NC(=O)CSc1nc(N2CCCCC2)nc(N2CCCCC2)n1,14.4%,
O=c1nc2ccccc2c2n1C[C@H](CN1CCN(c3ccccc3)CC1)N2,-11.1%,
CSc1n[nH]c(-c2sccc2OCc2ccc(C)cc2)n1,-27.3%,
COc1cc(/C=C2/C(=N)N3OC(C)=CC3=NC2=O)ccc1OCCOc1ccc(C)cc1,-28.9%,
CC1(C)N=C(N)N=C(N)N1c1cccc(CSc2ccccc2)c1,,0.251 µM (active)
COc1ccc(NC(=O)c2ccc(COc3ccccc3)o2)cc1,25.3%,
Cc1nc(SCC(=O)Nc2c(C)nn(C)c2C)c2cnn(-c3ccccc3)c2n1,7.46%,
COc1ccc(CN2CN=C(Nc3nc4ccccc4s3)NC2)cc1,,7.94 µM (active)
CN(C)c1ccc(-c2ccc3ncnc(-n4ccnc4)c3c2)cc1,,20 µM (active)
N#CCSc1ncnc2c1cnn2CCO,-1.07%,
OCCSCc1cc(Cl)cc(Cl)c1O,-5.19% [at 11.4 µM],
O=c1cnc2cnc(Oc3ccccc3)nc2n1CCc1ccccc1,-4.72%,
CC(=O)N1CCC2(CC1)CN(C(c1ccccc1)c1ccccc1)C2,13.1%,
C[C@@]1(C(NC(=O)Cc2ccccc2)c2ccc(-c3ccccc3)cc2)C[C@H]1C1CCCCC1 (some centres not stated),2.63%,
CC(Sc1nnc(C(C)N(C)C)n1-c1ccc(Cl)cc1)C(=O)Nc1ccc2c(c1)OCO2 (configuration not stated),,14.1 µM (active)
C=CCC(C)(NCc1ccccc1)c1ccco1 (configuration not stated),,3.98 µM (active)

SMILES,"activity, negative = inhibition",AC50
CCC/C=C(\CCC)C(NC(=O)c1cccs1)c1ccc(C(F)(F)F)cc1 (configuration not stated),4.02%,
O=C(Nc1ccccc1-c1nc2ccccc2[nH]1)c1ccc(S(=O)(=O)N2CCCCC2)cc1,-16.2%,
COc1ccc(C2/C(=C(/O)c3ccccc3)C(=O)C(=O)N2CC(C)O)c(OC)c1 (configuration not stated),1.5%,
O=C(c1cnccn1)N1CCC2(CCN(Cc3nccs3)CC2)CC1,-16.7%,
O=c1[nH]ncc2c3ccccc3n(Cc3ccccc3)c12,9.17%,
O=C(CCCNS(=O)(=O)c1cccc2nsnc12)NCCc1ccccc1,,14.1 µM (active)
Cc1ccc(-c2nn3c(C)nnc3c3ccccc23)cc1S(=O)(=O)NCCN1CCOCC1,-18%,
COCCn1c(=O)c(C)nc2cncnc21,-17.4%,
Cc1ccc(NCCC(=O)c2ccc(Cl)cc2)cc1,-11.3%,
NC(=O)c1ccc(NC(=O)C2CCCO2)cc1 (configuration not stated),-1.89%,
CCc1nc2cc(CC(=O)O)ccc2o1,3.13%,
O=[N+]([O-])C(/C=C(\Cl)[N+](=O)[O-])=C1N(Cc2ccc(Cl)nc2)CCN1Cc1ccc(Cl)nc1,,15.8 µM (active)
CCN1CCN(C(=O)C2c3cc(OC)c(OC)cc3C(=O)N3CCc4ccccc4C23)CC1 (configuration not stated),6.87%,
CC(C)(C)C(=O)N1CCc2cc(-c3csc(N)n3)ccc21,-5.95%,
CC(=O)/C(=N\N=C(N)N)c1ccccc1,-4.42% [at 11.4 µM],
Cc1sc(N)c(C(=O)c2cccc(C(F)(F)F)c2)c1C,-0.502%,
COc1ccccc1CN1CCC2(CC1)CCN(C(=O)c1c(C)noc1C)CC2,,7.94 µM (active)
OCCNc1ncnc2c1ncn2[C@@H]1O[C@@H](CO)[C@H](O)[C@@H]1O,3.15% [at 11.4 µM],
COc1ccc(-n2c(=O)c(C)nc3cnc(Nc4cccc(OC)c4)nc32)cc1,-12.9%,
O=C(NCCCN1CCCC1=O)Nc1ccc(F)c(Cl)c1,0.447%,
Cc1cc(C)n(-c2nc(NC(C)(C)C)nc(NC(C)(C)C)n2)n1,18.4%,
Cc1ccc2cc3cc(C(=O)N4CCCCC4C)oc3nc2c1 (configuration not stated),-7.91%,
